# Among all 27,000 compounds or so, about 120 (0.44%) were called active. Cut-off read from the data, not from the text of the source: active = inhibition above about 20%; inconclusive = no clear call, values can overlap the other calls; inactive = below that. What follows is part of a selection rich in actives, with near analogues and random picks from the rest.
# Biological target: Serine/threonine-protein kinase 33 (Homo sapiens) (UniProt Q9BYT3)
# Assay: STK33 kinase inhibitors, primary screen, biochemical, luminescence, ADP-Glo, MBP substrate (AID 2322)
# Conditions: at 12.5 µM, stronger effect = higher value
# Sequence of Serine/threonine-protein kinase 33 (Homo sapiens) (Q9BYT3 whole entry, looked up): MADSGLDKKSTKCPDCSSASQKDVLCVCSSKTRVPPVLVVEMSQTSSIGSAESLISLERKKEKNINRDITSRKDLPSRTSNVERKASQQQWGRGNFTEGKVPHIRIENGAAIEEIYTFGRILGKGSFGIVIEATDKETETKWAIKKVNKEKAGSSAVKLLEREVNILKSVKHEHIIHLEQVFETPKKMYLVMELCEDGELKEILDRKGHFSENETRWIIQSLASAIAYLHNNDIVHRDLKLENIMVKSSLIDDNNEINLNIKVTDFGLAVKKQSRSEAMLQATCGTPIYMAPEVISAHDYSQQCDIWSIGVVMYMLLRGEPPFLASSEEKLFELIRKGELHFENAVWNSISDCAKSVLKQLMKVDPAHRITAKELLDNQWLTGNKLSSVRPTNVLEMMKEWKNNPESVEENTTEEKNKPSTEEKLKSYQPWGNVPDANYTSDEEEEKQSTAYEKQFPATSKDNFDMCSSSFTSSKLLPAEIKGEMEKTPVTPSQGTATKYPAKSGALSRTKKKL
row,Compound,inhibition
1,C[C@H]1CN([C@@H](C)CO)C(=O)c2cc(NC(=O)Cc3cn(C)c4ccccc34)ccc2O[C@H]1CN(C)CC1CCCCC1,0.289% (inactive)
2,COc1ccc(-c2nnc(SCC(=O)O)n2-c2ccccc2)cc1OC,0.684% (inactive)
3,CN(CC(=O)Nc1ccccc1C#N)S(=O)(=O)c1ccc2ccccc2c1,1.4% (inactive)
4,Cc1cccc(NC(=O)CSc2nnc3c4ccccc4nc(-c4ccccc4)n23)c1,-2.64% (inactive)
5,Cc1ccc(N(CC(=O)Nc2ccccc2Sc2ccccc2)S(C)(=O)=O)c(C)c1,-1.72% (inactive)
6,c1ccc(Cn2c3ccccc3c3nnc(SCc4ccc5nonc5c4)nc32)cc1,2.04% (inactive)
7,COc1cc(/C=C/C(=O)NCCc2ccc(O)cc2)ccc1O,-4.2% (inactive)
8,CCc1c(O)nc(SCC(=O)Nc2ccc(OC)cc2)n(-c2ccccc2C)c1=O,-1.3% (inactive)
9,O=C1c2ccccc2C(=O)N1CCCc1nc2ccccc2c(=O)n1-c1nc2ccccc2s1,-0.682% (inactive)
10,C[C@H](CO)N1C[C@H](C)[C@H](CN(C)S(=O)(=O)c2cccc(F)c2)OCc2cnnn2CCCC1=O,1.75% (inactive)
11,CC(=O)c1cccc(N(CC(=O)Nc2ccccc2C(F)(F)F)S(C)(=O)=O)c1,0.774% (inactive)
12,C[C@@H]1CN([C@H](C)CO)C(=O)Cc2cc(NC(=O)CCCN(C)C)ccc2O[C@H]1CN(C)S(=O)(=O)c1cccs1,-0.927% (inactive)
13,CC(=O)OC[C@H]1O[C@@H](Oc2c(-c3ccc(O)c(O)c3)oc3cc(O)cc(O)c3c2=O)[C@H](O)[C@@H](O)[C@@H]1O,6.14% (inactive)
14,O=C(Cn1ccc([N+](=O)[O-])n1)NCc1cccs1,4.56% (inactive)
15,Cc1nnc(SCC(=O)Nc2cc(C(F)(F)F)ccc2Cl)s1,3.42% (inactive)
16,Cc1noc(C)c1S(=O)(=O)Nc1ccc2c(c1)CC(=O)N([C@@H](C)CO)C[C@H](C)[C@@H](CN(C)S(=O)(=O)c1cn(C)cn1)O2,1.65% (inactive)
17,O=C(NCc1ccco1)c1ccc2c(c1)C(=O)N(Cc1cccnc1)C2=O,-0.956% (inactive)
18,O=C(NCCN1CCOCC1)C(=O)NCC1COc2ccccc2O1 (stereo not given),2.08% (inactive)
19,CC(C)CN1C(=O)[C@@]2(Cc3ccccc31)c1ccccc1C(=O)N(C1CCCCC1)[C@H]2c1ccc(CO)cc1,-0.707% (inactive)
20,C[C@H](CO)N1C[C@H](C)[C@@H](CN(C)C(=O)C2CCCCC2)OCc2cnnn2CCCC1=O,0.882% (inactive)
21,CCOC(=O)CCSc1nnc2c3ccccc3n(C)c2n1,0.466% (inactive)
22,COc1ccc([Si](C)(C)[C@@H]2[C@@H](CCO)O[C@]3(C(=O)N(Cc4cccc(N5CCCCC5=O)c4)c4ccccc43)[C@H]2C)cc1,2.11% (inactive)
23,O=[N+]([O-])c1ccc(NCCNCc2cccnc2)cc1,0.298% (inactive)
24,C[C@@H]1CN([C@@H](C)CO)C(=O)Cc2cc(NC(=O)C3CCCCC3)ccc2O[C@@H]1CN(C)Cc1ccncc1,0.459% (inactive)
25,C=CCN1C(=O)[C@]2(O[C@H](CCn3cc(CCO)nn3)[C@@H]([Si](C)(C)c3ccc(OC)cc3)[C@@H]2C)c2cc(N3CCOC3=O)ccc21,-0.0517% (inactive)

row,Compound,inhibition
1,Cc1ccc(S(=O)(=O)N(C)CC(=O)Nc2cccc(F)c2)cc1,-1.04% (inactive)
2,COc1ccc(NC(=O)COc2cc(C)c(Br)c(C)c2)c([N+](=O)[O-])c1,-1.64% (inactive)
3,CN(CC(=O)Nc1ccc(C#N)cc1)S(=O)(=O)c1ccc(Cl)cc1,4.42% (inactive)
4,CCc1ccccc1NC(=O)COc1cc(O)c2c(=O)cc(-c3ccccc3)oc2c1,6.95% (inactive)
5,O=C(CSc1nnc2c(n1)[nH]c1ccccc12)Nc1cccc(C(F)(F)F)c1,0.0503% (inactive)
6,COc1ccc(CCNC(=S)Nc2c(C)n(C)n(-c3ccccc3)c2=O)cc1OC,0.317% (inactive)
7,CCc1cc(Br)cc(C)c1NC(=O)CSc1nnc(-c2ccc(Cl)cc2)n1C,3.71% (inactive)
8,CCOC(=O)c1c(NC(=O)Cn2nc([N+](=O)[O-])c(Br)c2C)sc2c1CCCC2,2.08% (inactive)
9,C[C@H]1CN([C@@H](C)CO)C(=O)CCCn2nncc2CO[C@@H]1CN(C)S(=O)(=O)c1cccc(C#N)c1,4.45% (inactive)
10,Cc1ccc(S(=O)(=O)N(C)C[C@H]2Oc3ccc(NC(=O)Nc4cccc5ccccc45)cc3CC(=O)N([C@H](C)CO)C[C@H]2C)cc1,5.7% (inactive)
11,O=C(CSc1nc2ccc(NC(=O)c3ccccc3Cl)cc2s1)Nc1ccc(F)cc1,0.13% (inactive)
12,O=C1c2c(O)cc(O)cc2O[C@@H](c2ccc(O)cc2)[C@@H]1c1c(O)cc(O)c2c(=O)cc(-c3ccc(O)cc3)oc12,6.09% (inactive)
13,O=C(O)CCNS(=O)(=O)c1ccc2c(c1)OCCO2,1.73% (inactive)
14,CC(C)N1C(=O)[C@@]2(Cc3ccccc31)c1ccccc1C(=O)N(C1CCCCC1)[C@H]2c1ccc(CO)cc1,4.98% (inactive)
15,O=C(CSc1nc2sc3c(c2c(=O)[nH]1)CCC3)Nc1ccccc1C(F)(F)F,-3.77% (inactive)
16,O=C(CCn1cnc2ccccc2c1=O)Nc1cccc(C(F)(F)F)c1,-2.03% (inactive)
17,CCc1cc(C(=O)OC)c(NC(=S)Nc2ccc(OC)cc2[N+](=O)[O-])s1,2.32% (inactive)
18,COc1ccccc1NC(=O)CCC(=O)c1ccc(C)cc1,0.187% (inactive)
19,C[C@@H]1CN([C@@H](C)CO)C(=O)CCCn2cc(nn2)CO[C@@H]1CN(C)S(=O)(=O)c1ccccc1C#N,-7.04% (inactive)
20,O=C1O[C@@H](c2ccccc2)[C@@H](c2ccccc2)N2[C@@H](c3ccccc3OCCO)[C@]3(C(=O)Nc4ccc(C#CC5(O)CCCCCC5)cc43)[C@@H](C(=O)N3CCN(c4ncccn4)CC3)[C@H]12,10.1% (inactive)
21,O=C(CSc1nnc(-c2ccccn2)n1-c1ccccc1)Nc1ccc2cn[nH]c2c1,0.339% (inactive)
22,CN1C(=O)C(O)(CC(=O)c2ccco2)c2cc([N+](=O)[O-])ccc21 (stereo not given),1.09% (inactive)
23,C[C@H]1CN([C@@H](C)CO)C(=O)c2cc(NC(=O)Cn3cnnn3)ccc2O[C@H]1CN(C)S(C)(=O)=O,-0.963% (inactive)
24,COc1ccc(NC(=O)O[C@@H](c2ccc(OCCO)cc2)[C@@H](C)CCO)cc1,0.388% (inactive)
25,O=C(CN1C(=O)COc2ccc(Cl)cc21)Nc1ccc(N2CCOCC2)cc1,6.98% (inactive)
